# Screens from PubChem BioAssay.
# TRPM1 prom inh = inhibitors of MITF-dependent TRPM1 promoter reporter, primary screen, cell-based, SK-MEL-5, single point, luciferase; SK-MEL-5 TRPM1 promoter luciferase, 24 h; inhibition, % at 12.5 µM; 330,000 compounds, 0.83% hits;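 active means mean inhibition across replicates of 60% or more, whatever share of single replicates reaches that level; inconclusive means some that reach 60%, reason not given; inactive means mean inhibition across replicates below 60%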
# Wnt act = Wnt/beta-catenin pathway activators, primary screen, cell-based, plate reader, single point. Wnt/beta-catenin reporter cell assay, activator. 300,000 compounds, 1.2% hits. activation, % at 9.35 µM. AID 743398, 2014; in the data active means activation above about 30%, passing the limit was not always enough; inconclusive means no clear call, values can overlap the other calls
# EWS-Fli inh = EWS/Fli-driven NR0B1 reporter inhibitors, primary screen, A673 cells, NR0B1 luciferase, luminescence, MLPCN library. viability-normalised. inhibition, % at 12.6 µM. 350,000 compounds, 0.67% hits;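 active means mean inhibition of at least 50% after viability correction, with every replicate also passing that limit; inconclusive means mean reaches 50% but only one of two replicates passes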;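 further: firefly luciferase signal divided by Alamar Blue viability fluorescence both relative to DMSO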
# esBAF inh = Bmi1 luciferase reporter increase in mESCs, primary screen, esBAF inhibitor project, mouse ES cells, Bmi1 luciferase knock-in, single point; reporter increase, % at 12.5 µM; 24 h; 100% = twice the neutral-well signal; 350,000 compounds, 2% hits; AID 602393, 2012; in the data active means activation above about 40%; inconclusive means no clear call, values can overlap the other calls;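 further: a rise in the Bmi1 reporter signal indicates esBAF inhibition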
# MITF TRPM1 HTS = activators of MITF-driven TRPM1 promoter reporter, primary screen, cell-based, SK-MEL-5, luciferase, single point; 300,000 compounds, 0.75% hits; activation, % at 12.5 µM; SK-MEL-5 TRPM1-promoter luciferase, 24 h; % of positive control, neutral wells = 0; AID 588334, 2011;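 active means mean activation of at least 80% with every replicate also reaching 80%; inconclusive means mean reaches 80% but some replicate falls short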
# PAX8 reporter = inhibitors of PAX8-driven TPO luciferase reporter, primary screen, RMG-I cells, single concentration. SteadyGlo, 24 h. 360,000 compounds, 1.2% hits. AID 652154, 2013. inhibition, % at 12.6 µM;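 active means mean replicate inhibition at least 60% with every replicate also reaching 60%; inconclusive means only one of the two criteria is met; inactive means mean below 60% and not all replicates reaching 60%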;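 further: luciferase light reporting Pax8 driven TPO promoter activity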
# Hits are given with their value; n = inactive; u = inconclusive; x = not tested or not shown. A selection: hits, their analogues and other compounds. The true share with any hit is near 4%.
SMILES,TRPM1 prom inh,Wnt act,EWS-Fli inh,esBAF inh,MITF TRPM1 HTS,PAX8 reporter
Cn1cnc(S(=O)(=O)N[C@@H]2CC[C@H](CC(=O)Nc3ccccc3)O[C@@H]2CO)c1,x,x,n,n,x,x
C/C(=N\NC(=O)C1COc2ccccc2O1)c1ccccn1 (stereo unspecified),83.3,x,x,n,n,n
O=C(Nc1nc2ccccc2[nH]1)c1ccc(Cl)cc1,n,n,53.4,n,n,n
C=CCn1c(=O)c(C(=O)Nc2ccccc2C)c(O)c2ccccc21,n,n,n,61.2,n,n
CCN(CC(=O)Nc1ccc(OC)cc1)C(=O)c1cc(S(=O)(=O)N2CCOCC2)ccc1N1CCCC1,n,n,n,n,n,69
COc1cccc(N=C(N)N=C(N)N)c1,n,n,n,n,n,n
C[C@H]1CN([C@@H](C)CO)C(=O)CCCn2cc(nn2)CO[C@H]1CN(C)S(=O)(=O)c1ccc(F)cc1,x,x,n,n,x,x
CN(C)c1ccc(/C=C/c2nc3ccccc3c(=O)[nH]2)cc1,n,n,78.8,x,n,n
COc1ccc(C(=O)/C=C/C(=O)N(CC(=O)NC2CCCCC2)Cc2cccs2)c(O)c1,105,n,64,x,n,n
c1ccc(OCCSc2nnc3sc4ccccc4n23)cc1,n,n,60,n,n,x
CCCc1nnc(NC(=O)c2c(O)c3c([nH]c2=O)CCCC3)s1,n,n,x,x,x,x
O=C(C[C@@H]1C[C@@H]2c3cc(NS(=O)(=O)c4ccc(F)cc4)ccc3O[C@@H]2[C@H](CO)O1)NCCN1CCCCC1,x,x,n,n,x,n
CCCN(C)C[C@@H]1Oc2ncc(C#CC3CC3)cc2C(=O)N([C@@H](C)CO)C[C@@H]1C,x,x,n,n,x,x
Oc1c(CN2CCCCC2)cc(COCc2ccccc2)c2cccnc12,88,n,x,n,n,64
Cc1ccc(NC(=O)C2CCCN(c3ncccn3)C2)c(C)c1 (stereo unspecified),n,n,n,50.6,n,n
COC(=O)[C@H](Cc1ccccc1)NC(=O)c1cc(COc2c(F)cccc2F)on1,n,n,n,52,n,n
COC(=O)c1ccsc1NC(=O)CCS(=O)(=O)c1ccccc1,n,n,x,x,n,84.3
Cc1ccccc1-c1cnc2c(c1)C(=O)N([C@H](C)CO)C[C@H](C)[C@H](CN(C)C(=O)c1cccnc1)O2,x,x,n,n,x,x
COc1ccccc1C(=O)Nn1cnc2ccccc2c1=O,n,n,n,67.7,n,x
COc1ccc(C(=O)/C=C/Nc2cccc(C)n2)cc1OC,n,x,x,47,93,x
O=C(CCCN1C(=O)/C(=C/c2ccccc2Cl)SC1=S)Nc1cccnc1,n,n,x,n,n,80.7
O=C([C@H]1[C@H](CO)[C@H]2Cn3c(ccc(/C=C/c4ccccc4)c3=O)[C@H]2N1CC1CC1)N1CCOCC1,x,x,n,n,x,n
C[C@H](CO)N1C[C@H](C)[C@@H](CN(C)C(=O)c2cnccn2)Oc2cc(C3=CCCC3)ccc2S1(=O)=O,x,x,n,n,x,n
CCOC(=O)/C(=N/Nc1ccc(C)cc1)S(=O)(=O)c1ccc(Cl)cc1,n,x,x,54,n,x
OCCC1CN(Cc2nc(-c3ccccc3)cs2)CCN1C1CCCC1 (stereo unspecified),n,34,n,n,n,n
SMILES,TRPM1 prom inh,Wnt act,EWS-Fli inh,esBAF inh,MITF TRPM1 HTS,PAX8 reporter
C[C@@H]1CN([C@H](C)CO)C(=O)Cc2cc(NC(=O)Cc3cn(C)c4ccccc34)ccc2O[C@H]1CN(C)Cc1ccc(C(=O)Nc2ccccc2N)cc1,x,x,n,n,x,x
C[C@@H]1CCCCO[C@@H](CN(C)Cc2ccccc2)[C@@H](C)CN([C@H](C)CO)C(=O)c2cc(NS(C)(=O)=O)ccc2O1,x,x,n,n,x,n
CN(c1ccccc1)c1ccc(/C=C/[N+](=O)[O-])cc1,91.6,n,64.2,x,n,n
O=C(COC(=O)c1cccc(S(=O)(=O)N2CCOCC2)c1)Nc1nc(-c2ccccc2Cl)cs1,n,x,x,52,x,x
O=C(CCNC(=O)c1ccc(Br)cc1)NNC(=O)COc1ccccc1F,n,n,n,x,n,n
Fc1ccc(CNCc2ccccc2Cl)cc1,n,34,n,x,n,n
C[C@@H]1CN([C@H](C)CO)C(=O)c2cccc(NC(=O)Nc3ccc4c(c3)OCO4)c2O[C@H]1CN(C)S(=O)(=O)c1cn(C)cn1,x,x,n,n,x,x
C[C@@H]1CN([C@@H](C)CO)C(=O)c2cc(NC(=O)Nc3ccc(F)cc3)ccc2O[C@@H]1CN(C)C(=O)Nc1cccc2ccccc12,x,x,n,n,x,75
CC(C)(C)C(=O)Cn1ncc(Br)c(Br)c1=O,93,n,n,x,n,n
COC(=O)C1=C(C)N(Cc2ccccc2C(F)(F)F)C(=NCc2ccc(C(F)(F)F)cc2)NC1c1ccc(C(F)(F)F)cc1 (stereo unspecified),x,n,n,x,x,n
O=C(Nc1nccs1)C(Br)C(Br)c1ccccc1 (stereo unspecified),x,37,n,n,n,n
Cc1noc(C)c1S(=O)(=O)Nc1ccc2c(c1)CC(=O)N([C@@H](C)CO)C[C@@H](C)[C@H](CN(C)Cc1ccc(Cl)c(Cl)c1)O2,x,x,n,n,x,88
COc1ccc(S(=O)(=O)Nc2ccc3c(c2)CC(=O)N([C@H](C)CO)C[C@H](C)[C@@H](CN(C)S(=O)(=O)c2c(C)noc2C)O3)cc1,x,x,n,n,x,x
Brc1ccc(C2=NC(Cc3ccccc3)CO2)cc1 (stereo unspecified),x,n,n,68.3,x,n
O=C(c1cc(-c2cccc(O)c2)on1)N1CCCCC1,n,40,n,n,n,n
O=C(/C=C/c1ccc2c(c1)OCO2)c1ccc[nH]1,n,42.4,x,x,n,n
Cc1noc(C)c1S(=O)(=O)N(C)C[C@H]1Oc2ccc(NS(=O)(=O)c3ccc(Cl)cc3)cc2CC(=O)N([C@@H](C)CO)C[C@H]1C,x,x,n,n,x,n
CCn1ncc(/C=C2/SC(=S)NC2=O)c1C,n,x,x,x,n,n
NC(=O)c1ccc(OCc2ccccc2)nc1,n,n,n,60,88,n
C[C@@H]1CCCCO[C@@H](CN(C)CC2CC2)[C@H](C)CN([C@@H](C)CO)C(=O)c2cc(NC(=O)Nc3ccc(C(F)(F)F)cc3)ccc2O1,x,x,n,n,x,n
C[C@@H]1CN([C@@H](C)CO)C(=O)c2cccc(NC(=O)c3ccc(-c4nccs4)cc3)c2O[C@H]1CN(C)C(=O)Nc1ccc(C(F)(F)F)cc1,x,x,n,n,x,x
Cn1cccc1/C=N/NC(=O)c1cccs1,n,n,n,n,n,n
CNC[C@@H]1Oc2ccc(NC(=O)Cc3ccccc3)cc2C(=O)N([C@H](C)CO)C[C@H]1C,x,x,n,n,x,n
CO[C@H]1CC[C@H]2CCN(C)C(=O)[C@@H](C)N(C)C(=O)c3cc(C#N)ccc3OC[C@H]1O2,x,x,n,n,x,n
C[C@@H]1CN([C@H](C)CO)C(=O)c2cccc(NC(=O)C3CCCCC3)c2O[C@@H]1CN(C)C,x,x,n,n,x,n
C(#CC1CCCC1)c1ccc2c(c1)COc1c3ccccc3nn1-2,n,42.3,n,60.0,119.2,n
C[C@@H]1CN([C@@H](C)CO)C(=O)c2cc(/C=C/c3ccccc3)cnc2O[C@H]1CN(C)C(=O)c1cnccn1,x,x,n,n,x,x
NC1=NC(=O)/C(=C/C=C/c2cccs2)S1,n,36.0,n,x,n,n
